# Experimental data: the supplement of paper PMC6555819
# Legend:
# Assay in all cases: PBM binding z-score (relative to random genomic background probes); higher = stronger binding; sequences stand for … in GC…GCGATTGACAGCGTAGAATGAAGG
# [1] = tested on: RARb homodimer (NR concentration 270 nM)
# Summary of the method: (§1)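 Binding buffer was PBS pH 7.4 with 2% milk, 0.02% Triton X-100, 1 mM DTT, 0.2 mg/mL BSA and 0.4 mg/ml salmon testes DNA. In it, ligand-free nuclear receptor dimers were incubated 1 h on custom Agilent 4×180K protein-binding microarrays carrying double-stranded probes. Antibodies against each partner (one per run) detected binding, and z-scores were calculated against random background probes after regression normalization of scanned fluorescence.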
# [2] = tested on: RARg:RXRa (NR concentration 270 nM, RXRa partner concentration 90 nM)
# Summary of the method: as §1
# [3] = tested on: RARg homodimer (NR concentration 270 nM)
# Summary of the method: as §1
# [4] = tested on: RXRa DBDmut IVT, anti-RXR (DBD mutation: RXRa K156A/R161A, NR concentration 90 nM)
# Summary of the method: as §1
# [5] = tested on: RXRa homodimer (NR concentration 180 nM)
# Summary of the method: as §1
# [6] = tested on: THRa:RXRa (NR concentration 90 nM, RXRa partner concentration 90 nM)
# Summary of the method: as §1
# [7] = tested on: THRa homodimer (NR concentration 90 nM)
# Summary of the method: as §1
# [8] = tested on: VDR homodimer (NR concentration 270 nM)
# Summary of the method: as §1
Sequence,PBM binding z-score [1],PBM binding z-score [2],PBM binding z-score [3],PBM binding z-score [4],PBM binding z-score [5],PBM binding z-score [6],PBM binding z-score [7],PBM binding z-score [8]
ATACCAAGGTGATCGTGAGGTCGATGATACTAAC,1.82,2.16,1.22,0.391,1.36,3.09,1.95,1.21
GCAGACAGGGGAAACGCAGGTAACTCAGGGTGGC,-0.497,-0.368,-0.487,-0.47,-0.164,0.986,-0.308,-0.688
CCTAGCTGGTCAAGGTCACACACGCTATAGGTAC,4.06,4.56,4.74,1.82,4.92,3.97,3.76,2.88
TCGAGTAGGTTACCAATGGGGCATTCGGCTTTCT,0.464,1.01,0.0889,0.423,0.335,-0.119,-0.584,-0.411
TAGCATAGGTCAGATCGGGCCAGTATACGCTATA,2.53,3.8,3.77,-0.503,2.97,4.24,-1.1,-0.438
AGAATGCGGTTATACGTAGATCAGGGAAGAAAGT,-0.25,0.0152,-0.0583,-0.501,0.067,-0.31,-0.634,-0.661
ACTATTAATTGACTTAGGGCAACCGATACGACGC,1,0.766,0.814,0.828,0.409,0.884,1.15,1.24
TAGCCTAGGGCAGATCGGGCCAGTATACGCTATA,-0.161,0.171,0.578,-1.17,-0.16,2.16,-1.07,-0.532
CTCGAAAGGTCGTGCTCAGGTGAGTATCCCAAAC,2.88,5.08,3.47,2.02,4.66,4.05,1.22,0.742
ACTAGTTGGTCAGCTGAGGTCACAAACAATTCGG,4.02,3.8,3.86,0.835,3.71,5.04,4.45,3.58
TTTATTAGTTGAAGGGCAACCGACGAGTCCGTTT,1.42,0.781,0.783,0.859,0.628,0.408,0.198,1.91
AGAACGAGGGCAATGAGTTGATAGCACGGGTGGC,0.844,0.952,1.54,1.78,0.91,0.824,-0.00899,2.26
AGCCAAAGTTCATCTAGGTAACGTAAGATATGCT,4.1,5.56,5.88,4.5,4.72,3.15,0.256,5.28
CGTCAAAGTTCAACTAAGGTAACGTGAAGCACGC,4.14,6.07,6.8,4.62,5.49,5.14,1.68,3.84
ATCGAAAGGTCGAGGTGAGTATAGAGAAAGGGAA,2.86,4.31,4.51,0.657,4.3,2.81,0.624,0.373
CTTCCAAGGTCAAAGGTCAGTGAAGAGATGACGG,5.53,8.63,8.01,3.91,10.4,5.02,3.03,3.67
CCGAGTAGGTAATGGGGCATTCAGGCAACGGTGA,0.64,-0.0696,0.0893,-0.575,0.0759,0.219,0.00825,-0.22
TATCCTAGGTCATTCAGGGGCCAGTATAGAAAGC,3.68,6.44,4.99,2.55,3.59,3.76,1.57,2.01
ACTATTAGCTGACTTAGGGCAACCGATACGACGC,0.665,0.504,0.628,0.619,0.197,0.454,0.576,-0.00444
TTACCAAGGTGAAGGTCGTCGATCCCTCTGTAGA,1.78,1.59,1.7,-0.188,2.12,2.36,0.653,-0.137
ATCTATAGGTAACAAGTTCAGTGAAAGAGAGGAC,2.01,1.61,1.59,1.56,1.19,1.33,0.91,2.47
TAGCCTAGGTCATTGAGGGGCCAGTATAGAAAGC,2.97,5.82,4.34,1.59,2.82,3.05,0.714,1.16
CCTTACGGGTCAATGACAGGTTATAGCATTTGGA,3.12,5.64,4.22,1.9,4.58,2.59,-0.0254,1.18
TCTAGCAGGCCAGAGGGTCACTGAAGAGGTACGG,2.72,2.74,1.97,-0.0936,2.63,1.7,-0.233,0.299
CCTATTAGTTGCCCATAAGGGCAACCGAAGCTCG,1.75,0.539,0.688,0.215,0.507,1.65,1.67,0.922
CGTCAAAATTCAAGGTAACGTAACAGAAAGCAGC,0.985,0.175,0.447,-0.0025,0.308,1.64,1.15,0.24

Sequence,PBM binding z-score [1],PBM binding z-score [2],PBM binding z-score [3],PBM binding z-score [4],PBM binding z-score [5],PBM binding z-score [6],PBM binding z-score [7],PBM binding z-score [8]
ATATGTAGGTTACATCCGGGTCATTTAGGCTATG,2.76,3.59,1.81,1.21,3,3.7,2.55,2.98
GCAGACAGGTGAAGCGCAGGTAACTCAGGGTGGC,-0.151,0.302,0.0246,-0.801,0.395,0.73,-0.688,-0.755
ATCTCTAGGTAACAAGTTCAGTCAAAGAGAGGAC,1.92,1.45,1.43,1.09,0.866,1.62,1.12,2.65
ATCTCTAGGTAACCAAGTTCTGTGAATGCCGAAC,0.202,0.225,0.194,-0.0032,0.246,0.718,0.76,0.355
CAAACTAGGTCACCGGAAGGGCAAAGTCCGCATG,4.57,6.48,5.56,1.21,3.68,3.42,1.7,1.33
CCTAGGAGGCCAGGGTCACTCAAGCATTTCGCTT,2.95,2.9,2.55,-0.274,3.08,2.8,0.866,1.02
GCTTACGGGTCAAAGGTTATCGCATGAATAGAAT,3.45,7.02,5.01,2.6,9.64,3.98,0.155,1.59
ACTAGCAGGCAAAGGGTCACTCAAGATTAGTCCG,3.87,3.98,3.89,0.88,4.31,2.58,0.198,1.57
CAACCTAGGTCAAGAGGTCAAAGTCCGCTTCCCG,5.47,8.21,7.78,3.12,8.82,4.18,2.41,4.38
CCAGACAGGTGAGAAAGTAACTCAGCCTCGATTA,0.0469,0.0483,0.249,0.169,0.0557,-0.0555,-0.123,-0.255
CCTGCTCGGTCATGGTCAGCTAATCTACAGTATG,1.93,1.91,2.66,0.361,0.252,0.067,-0.311,-0.527
ACTAGCAGGCCAAGGGACACTCAAGATTAGTCCG,0.745,0.424,0.835,-0.24,-0.0147,-0.112,-0.143,-0.433
CAAACTAGGTCACCGAGGTCAAAGTCCGTGCGTA,5.47,6.99,7.18,3.46,7.09,4.93,4.37,7.68
CCTGCTTGGTCAATGGTCAGCTAAAGCAGCTCGC,0.507,-0.324,0.0947,0.0969,-0.389,-0.501,-0.238,-0.585
CGAACTAGGTCATCCAGGACAGTTAATACATTGA,3,3.93,4.66,2.41,2.99,3.54,2.15,2.37
TGAATGAGGTTATAGGATCAGGGAACGTTGCAAA,0.349,1.53,0.884,0.852,2.42,2.12,0.489,0.329
TCTCGGAGGCCACGAAGGTCAGAGCTTTCCAGAG,3.74,3.08,3.36,0.442,1.88,2.12,-0.105,0.706
CCTACTGGGCCATTCAGAGGTCATTGAGCATATG,4.08,4.6,3.1,0.996,3.54,3.27,1.22,3.44
GCAACTGGGGCATCAGCAGGTTACCATAACTTAA,0.793,0.74,0.473,0.26,0.318,1.04,0.19,-0.0433
GATACAGGGTCAGGGCCAGAGTACGCGTATTGAT,3.15,4.29,4.19,0.901,4.15,2.89,0.838,1.2
TCGAGTAGGTTACTCGGGGCATTCAGCCAACATA,0.524,0.206,0.191,0.42,0.372,1.76,-0.17,0.557
CCTCGGAAGACAACAGGAGGTCAGAGCTGCCAGA,2.77,1.94,1.99,-0.3,1.69,2.04,0.668,1.28
ACTCGGAGGACAAAGCTCAGAGCTACGCCAGTGA,-0.345,0.103,0.826,0.394,-0.292,0.233,-0.675,-0.243
TGAATGAGGTTATAAGAGCAGGGAACGTTGCAAA,0.269,1.47,0.87,0.547,1.87,1.66,0.0456,0.451
GCTTGGAGGACAAGGTCAGAGCTTTGTCCGTAGA,3.25,3.03,3.61,0.782,2.37,3.02,1.46,0.256
ATCACTAGGTAAAGATAGTTCAGTGAATGCAAAT,0.839,0.649,0.795,-0.617,0.325,0.492,0.0795,0.49
